Source: PubChem BioAssay
Casp6 inh: human caspase-6 inhibitors, primary screen, biochemical, VEID-R110 fluorescence, single point, set 2. 350,000 tested, 0.53% active. P55212. inhibition, % at 12.5 µM. AID 686996, 2013. purified caspase-6, Z-VEID-R110 cleavage fluorescence;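 active means mean inhibition across replicates at least about 35%, with every replicate also reaching that limit, limit read from the data; inconclusive means only one of the two criteria met; inactive means neither criterion met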
Target sequence (P55212 24-179 limits assumed): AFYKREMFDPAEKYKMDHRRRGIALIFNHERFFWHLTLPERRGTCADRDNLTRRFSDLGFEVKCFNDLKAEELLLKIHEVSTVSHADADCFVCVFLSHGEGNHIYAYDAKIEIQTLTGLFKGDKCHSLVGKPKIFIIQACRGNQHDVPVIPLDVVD
Target sequence (P55212 194-293 limits assumed): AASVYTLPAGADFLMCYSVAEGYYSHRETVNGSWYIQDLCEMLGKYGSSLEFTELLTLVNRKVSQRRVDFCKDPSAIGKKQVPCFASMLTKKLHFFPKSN
INS-1E GSIS act: GLuc luminescence reporter in INS-1E cells, primary screen for activators of glucose-dependent secretion of insulin | INS-1E GLuc reporter insulin secretion, 2-3 h | activation, % at 16.6 µM | 370,000 tested, 0.61% active | AID 743287, 2014;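 active means lowest replicate activation of at least 40%, so every replicate reaches that level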
SIRT5 block: SIRT5 desuccinylase inhibitors, primary screen, biochemical, fluorescence imaging, single point, set 5; NAD-dependent protein deacylase sirtuin-5, mitochondrial (Homo sapiens), Q9NXA8; Purified SirT5, succinyl-peptide AMC, trypsin-coupled fluorescence; inhibition, % at 15 µM; 330,000 tested, 1.1% active; AID 652115, 2013; in the data active means inhibition above about 15%; inconclusive means no clear call, values can overlap the other calls
ERAP1 HTS inh: human ERAP1 aminopeptidase inhibitors, primary screen, biochemical, single point, plate reader; recombinant ERAP1, Leu-AMC fluorescence, 60 min; inhibition, % at 10.7 µM; 340,000 tested, 0.15% active;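 active means mean replicate inhibition of at least 30%, or all replicates individually reaching that 30% level; inactive means mean below 30% and not every replicate reaching it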
FGF22 binding: binders of human FGF22 protein, primary screen, FGF22 synaptogenesis inhibitor project, biophysical, thermal shift, single point; AID 651658, 2012; recombinant FGF22 thermal shift, SYPRO orange fluorescence; percent of sucrose octasulfate shift, DMSO zero; activity (Tm shift, normalised), % at 9.99 µM; 340,000 tested, 1.5% active;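 active means mean Tm shift, scaled 0 neutral to 100 positive control, at about 1.3% or above, every replicate too, limit read from the data; inconclusive means no clear call, values can overlap the other calls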
Target sequence (Q9HCT0 whole entry, looked up): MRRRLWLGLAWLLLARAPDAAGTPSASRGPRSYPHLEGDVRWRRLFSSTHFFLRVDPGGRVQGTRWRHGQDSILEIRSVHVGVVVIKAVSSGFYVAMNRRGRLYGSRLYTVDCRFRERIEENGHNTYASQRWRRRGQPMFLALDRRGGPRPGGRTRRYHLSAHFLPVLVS
Large screens that a line does not name were inactive; ! = not active in a repeat. Hits are enriched below; roughly 3.3% of the tested compounds scored in any of these assays.

CC1=C(C(=O)OCc2ccccc2)C(c2cccnc2)c2c(n(C)c(=O)n(C)c2=O)N1 (stereo unspecified)	INS-1E GSIS act 42!
COC(=O)c1cccc(N(C(=O)c2ccco2)C(C(=O)NC2CCCC2)c2ccc(N3CCOCC3)cc2)c1 (stereo unspecified)	none
O=C(NNC(=O)c1ccccc1F)c1ccc2nc[nH]c2c1	none
CC(C)C(=O)Nc1nnc(SCC(=O)Nc2ccc3c(c2)OCO3)s1	none (no result: Casp6 inh, SIRT5 block, ERAP1 HTS inh, FGF22 binding)
O=C(C[C@H]1CC[C@@H](NC(=O)c2ccc3c(c2)OCO3)[C@@H](CO)O1)NC1Cc2ccccc2C1	none
Cc1ccc(S(=O)(=O)Nc2ccc3c(c2)C(=O)N([C@@H](C)CO)C[C@H](C)[C@H](CN(C)Cc2ccc(C(F)(F)F)cc2)OCCCC[C@H](C)O3)cc1	SIRT5 block 15
Cc1ccc(-c2cc3ccccc3nc2N2CCOCC2)cc1	none
Cc1cc(C)cc(NC(=O)CSc2ccc(-c3cccs3)nn2)c1	SIRT5 block 22.2
CC1=CN2C(=N)/C(=C/c3ccc([N+](=O)[O-])o3)C(=O)N=C2S1	Casp6 inh 37, SIRT5 block 21
CN(CC(=O)Nc1c(Cl)cccc1Cl)CC(=O)N(C)C1(C#N)CCCCC1	FGF22 binding 42.9 (no result: INS-1E GSIS act, SIRT5 block)
C=CCn1c(SCC(=O)N2CCN(C(=O)OCC)CC2)nc2c([nH]c3ccccc32)c1=O	INS-1E GSIS act 43 (no result: SIRT5 block)
COc1ccc(CNC(=O)C[C@H]2CC[C@@H](NC(=O)c3cccc(F)c3)[C@@H](CO)O2)cc1	none
CCOC(=O)COc1ccc(Br)cc1/C=C/c1[nH]c(=O)[nH]c(=O)c1[N+](=O)[O-]	Casp6 inh 40.1
O=C(Nc1cccc2ccccc12)OCc1ccccc1	FGF22 binding 44
C[C@@H]1CCn2cc(nn2)COC[C@H](c2ccccc2)NC1=O	none (no result: Casp6 inh, SIRT5 block, ERAP1 HTS inh, FGF22 binding)
COC(=O)[C@H](Cc1c[nH]c2ccccc12)NCc1cccc(B(O)O)c1	SIRT5 block 26 (no result: ERAP1 HTS inh)
O=C(Nc1ccccc1)[C@@H]1[C@@H](CO)[C@@H]2Cn3c(cccc3=O)[C@@H]2N1CC1CC1	SIRT5 block 16
Cc1ccc(-c2cn3c(n2)SCC3)cc1	none
C[C@@H]1CN([C@@H](C)CO)C(=O)c2cc(C#CC(C)(C)O)cnc2O[C@@H]1CN(C)Cc1cncnc1	none
Cc1cc(C(=O)Nc2cccc3c2O[C@@H](CN(C)S(=O)(=O)c2ccccc2)[C@@H](C)CN([C@@H](C)CO)C3=O)n(C)n1	none
COc1cc(CN2CCN(c3cccc(C)c3C)CC2)cc([N+](=O)[O-])c1O	FGF22 binding 43
COc1cc(C=c2c3ccccc3n3c2cc(-c2ccccc2)[n+]3C)cc(OC)c1OC	Casp6 inh 96
Cc1c(NC(=S)NC(=O)c2sc3ccccc3c2Cl)cccc1C(=O)O	INS-1E GSIS act 63, SIRT5 block 36
N#Cc1cccnc1Nc1cccc(Cl)c1	INS-1E GSIS act 59
CCS(=O)(=O)C1=NN2C(=N)/C(=C\c3ccc(OCCOc4cccc(OC)c4)c(OC)c3)C(=O)N=C2S1	Casp6 inh 45, SIRT5 block 18 (no result: INS-1E GSIS act, FGF22 binding)
O=C(O)c1c(-c2ccccc2)c(-c2ccccc2)nc2ccccc12	FGF22 binding 43.1
CN1CCN(CC(=O)Nc2ccc(Cl)cc2Cl)CC1	Casp6 inh 43.2
COC(=O)c1ccccc1NC(=O)COC(=O)[C@H](C)NC(N)=O	FGF22 binding 43.5
CCS(=O)(=O)N1CCCCN2[C@H](C1)[C@@H](c1ccc(-c3ccc(C#N)cc3)cc1)[C@@H]2CO	none
O=C(Nc1cc(F)ccc1F)N1CCCCN2[C@@H](CO)[C@@H](c3ccc(-c4cncnc4)cc3)[C@@H]2C1	none
CC12CCC(=O)N1C(C(=O)Nc1nc(-c3ccc(F)c(F)c3)cs1)CS2 (stereo unspecified)	SIRT5 block 15
CC1(C)c2ccccc2-c2nc3ccccc3cc2C1N1CCOCC1 (stereo unspecified)	FGF22 binding 43 (no result: INS-1E GSIS act, SIRT5 block)
O=S(=O)(c1ccc(F)cc1)c1snnc1-c1ccccc1	Casp6 inh 43.1
C/C(CC(=O)Nc1ccccc1Cl)=N\NC(=O)C(=O)NCCO	none
COc1ccc2c3c(n(C)c2c1)[C@H](CO)N(Cc1ccccc1)CC31CN(C(=O)Nc2cccc(F)c2)C1	none
C[C@H](CO)N1C[C@H](C)[C@H](CN(C)Cc2ccc3c(c2)OCO3)OCCCC[C@H](C)Oc2ccc(NC(=O)CCCN(C)C)cc2C1=O	none
COc1ccc(C)cc1NC(=O)CCN1CC(C)OC(C)C1 (stereo unspecified)	SIRT5 block 23.4
COc1cccc(NC(=O)C(c2ccccc2)N2CCCC2)c1 (stereo unspecified)	FGF22 binding 43
CC1=Nc2ccccc2/C1=C/c1sc(=S)n(-c2cccc(C(=O)O)c2)c1O	SIRT5 block 17
CS(=O)(=O)N1CCN(c2ccc(C(=O)N3CCOCC3)cc2[N+](=O)[O-])CC1	none (no result: Casp6 inh)
Clc1ccc(-c2cnc3ccccc3n2)cc1	none (no result: Casp6 inh, SIRT5 block, ERAP1 HTS inh, FGF22 binding)
COc1ccc(O)c(/C=N/NC(=S)Nc2cccc(S(=O)(=O)N(C)C)c2)c1	none (no result: Casp6 inh, SIRT5 block, ERAP1 HTS inh, FGF22 binding)
COc1ccc(S(=O)(=O)N(C)C[C@@H]2OCCCC[C@H](C)Oc3ccc(NS(=O)(=O)c4ccc(C)cc4)cc3C(=O)N([C@@H](C)CO)C[C@H]2C)cc1	none
Cc1ccccc1S(=O)(=O)N1CC(=O)N2[C@@H](CO)[C@H](c3ccc(C#CCC4CCCC4)cc3)[C@@H]2C1	INS-1E GSIS act 43.1, SIRT5 block 16.3 (no result: FGF22 binding)
O=S1c2ccccc2Nc2ccccc21	SIRT5 block 25 (no result: INS-1E GSIS act)
N=C(N)c1ccc(N=Nc2c(O)ccc3c2[nH]c2ccccc23)cc1	INS-1E GSIS act 47 (no result: SIRT5 block)
COCC(=O)N1C[C@@H](C)[C@@H](OC)CN(C)C(=O)c2cc(NC(=O)c3cc(C)on3)ccc2OC[C@H]1C	SIRT5 block 19
CCC(=O)Nc1ccc2c(c1)OC[C@H](C)N(C(=O)COC)C[C@@H](C)[C@H](OC)CN(C)C2=O	none
CC(=O)Nc1c(C(=O)C2CC2)oc2ccccc12	INS-1E GSIS act 49.7
O=C(Nc1ccc([N+](=O)[O-])cc1)Nc1ccc(OC(F)F)c(Cl)c1	INS-1E GSIS act 174 (no result: Casp6 inh, SIRT5 block, ERAP1 HTS inh, FGF22 binding)
C[C@H]1CCCCO[C@H](CN(C)S(=O)(=O)c2ccc(F)cc2)[C@@H](C)CN([C@@H](C)CO)C(=O)c2cc(NS(=O)(=O)c3ccccc3)ccc2O1	none
COc1ccc2c3c(n(C)c2c1)[C@H](CO)N(C(=O)C1CCC1)CC31CCN(Cc2cccc(F)c2)CC1	none
Cc1sc(NC(=O)c2ccco2)c(C(c2ccccc2)N2CCC(C)CC2)c1C (stereo unspecified)	SIRT5 block 18
